Assay outcomes as filed in PubChem.
TSHR antagonist – blocks TSH signaling through the human TSH receptor | 330,000 tested, 0.2% active | TSHR-expressing cells, TSH-stimulated cAMP HTRF, 2 h; stronger effect = lower value | activity change, negative = inhibition, % at 11.5 µM | AID 504810 | P16473;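 active means activity change below a set negative limit, meaning inhibition stronger than a set level, cut at about -70% in these data; inconclusive means activity change between two set negative limits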; further: on the % scale 0 is the no-effect control and ±100 the full control effect
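TSHR-expressing cells, 200/well, pre-treated with compound, then stimulated with EC80 TSH (4nM final) for 2 hours at 37 deg C. cAMP measured by competitive HTRF: anti-cAMP cryptate antibody in lysis buffer plus cAMP-d2, read after 30 minutes at room temperature.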
VDR inhibitor – blocks the human vitamin D receptor; AID 504847; VDR-SRC2-3 peptide fluorescence polarization, 2 h; 400,000 tested, 0.93% active; Potency, µM, inactives show max response, negative = inhibition, hits mostly inhibitors; P11473; further: potency means the concentration at half of the fitted maximal effect; on the % scale 0 is the no-effect control and ±100 the full control effect
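VDR–SRC2-3 interaction, FP format. Cmpds 23 nl via pintool, brief spin, 2 h ambient incubation.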
TSG101-PTAP inh – blocks PTAP/TSG101 interaction to inhibit HIV-1 budding. Q99816. Fluorescence polarization, FITC-PTAP peptide / Tsg101 binding. Potency, µM (series often up to 115 µM), inactives show at the highest dose activity change, negative = inhibition, hits mostly inhibitors. 340,000 tested, under 10 active. AID 493005; active means well fitted inhibition curve with a large enough effect in the main read-out, with a control signal flat, not every such curve was filed as active; inconclusive means small, poorly fitted or top-dose-only effect, or effect the other way, or a change in a side signal; inactive means no such curve, though single readings can be large or run the other way; further: potency means the concentration at half of the fitted maximal effect; % of control where 0% means no effect
Target sequence (Q99816 whole entry, looked up): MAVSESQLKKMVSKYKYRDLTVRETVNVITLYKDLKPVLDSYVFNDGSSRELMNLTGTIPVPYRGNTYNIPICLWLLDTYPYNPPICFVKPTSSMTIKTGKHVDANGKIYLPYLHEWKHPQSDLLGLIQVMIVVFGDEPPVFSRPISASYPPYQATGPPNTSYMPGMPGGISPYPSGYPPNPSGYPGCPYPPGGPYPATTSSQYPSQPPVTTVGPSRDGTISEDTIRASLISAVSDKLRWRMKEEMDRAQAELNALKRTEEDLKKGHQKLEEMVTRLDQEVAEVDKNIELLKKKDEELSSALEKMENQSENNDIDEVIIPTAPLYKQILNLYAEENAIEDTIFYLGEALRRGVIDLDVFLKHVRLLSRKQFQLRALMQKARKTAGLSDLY
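Tsg101 binding domain (10 uM final) was mixed with compound and a FITC-labeled PTAP peptide (50 nM final) in HEPES pH 7.5 buffer with NaCl, Tween 20, EDTA and TCEP; fluorescence polarization was read after 20 min at r.t.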
PLK1 PBD block – inhibitors of human PLK1 polo-box domain binding. P53350. Plk1 PBD binding of FITC phosphopeptide, fluorescence polarization. Potency, µM, inactives show max response, negative = inhibition, actives largely listed as inhibitors. 360,000 tested, 2.8% active; further: potency means the concentration at half of the fitted maximal effect; series mostly up to about 57 µM; on the % scale 0 is the no-effect control and ±100 the full control effect; nearly all actives have a fitted effect of over 65% in size
uPA surface inh – blocks generation of uPA at the cell surface. cell surface uPA generation assay, qHTS. Potency, µM (series often up to 38.3 µM), for the others: top-dose activity change, negative = inhibition, usual class: inhibitors. 330,000 tested, 0.31% active. AID 540303; active means well fitted inhibition curve with a large enough effect; inconclusive means small, poorly fitted or top-dose-only effect; inactive means no such curve, though single readings can be large or run the other way; tested in mouse RAW 264.7 cells; further: potency means the concentration at half of the fitted maximal effect; on the % scale 0 is the no-effect control and ±100 the full control effect; nearly all actives have a fitted effect of over 55% in size
Numbers without * were called inactive; ? = inconclusive; . = not tested or not shown. The list is not random: actives were taken first. Their share in the collection is about 3.1%. Unless noted, the call rests on the fitted dose curve; in most records, active means well fitted curve in the direction sought with a large enough effect; inconclusive means small, poorly fitted or top-dose-only effect, or another doubt; inactive means no such curve, though single readings can be large; an effect the other way counts as inactive or inconclusive.

SMILES	TSHR antagonist	VDR inhibitor	TSG101-PTAP inh	PLK1 PBD block	uPA surface inh
CCN(C(=O)c1noc2c1COc1ccc(C)cc1-2)c1cccc(C)c1	.	-11%	.	.	.
O=C(Nc1ccccc1)c1sc2cc(C(F)(F)F)cnc2c1-c1cccs1	0	?	2%	3µM*	3%
Cc1ccc(NC(=O)Cn2nc(-c3ccc(Cl)cc3)c3ccccc3c2=O)cc1	.	8%	.	.	.
N#Cc1ccc(NC(=S)NC(=O)C2CC2)cc1	.	.	.	-10%	.
Cc1cccn2c(=O)c(/C=C(\C#N)c3nc4ccccc4n3C)c(Oc3ccc(Br)cc3)nc12	.	-8%	.	.	.
COCCCN(C(=O)C1=COCCO1)c1c(N)n(Cc2ccccc2)c(=O)[nH]c1=O	.	.	.	-9%	.
COc1cc(OC)cc(-c2nc(-c3ccc(Br)cc3)no2)c1	73	-9%	-8%	-1%	11%
CCn1c(=S)[nH]c2c(=O)n(C)c(=O)n(C)c21	.	50µM*	-3%	-16%	-3%
O=[N+]([O-])c1ccc(SCCc2ccccn2)cc1	-11	-11%	-2%	17µM*	2%
COc1ccc(CNc2n[nH]c(-c3ccco3)n2)cc1OC	.	-2%	.	.	.
COc1ccc(NC(=O)N2CCCC3(CCN(S(C)(=O)=O)CC3)C2)cc1	.	8%	.	.	.
CN(C)CCNC(=O)C(=O)Nc1ccc2c(c1)N(S(=O)(=O)c1cccs1)CCC2	3	-17%	-10%	-2%	4.5µM*
COC(=O)c1sc2cccc(F)c2c1S(=O)(=O)Nc1cc(OC)cc(OC)c1	.	4%	.	.	.
CCOC(=O)N1CCN(C(=O)C[C@@H]2C[C@@]3(C(=O)OCC)CCC=C3N(Cc3cccc4ccccc34)C2=O)CC1	.	.	.	-3%	.
CC(C)CC(=O)NC(NC(=S)Nc1ccccc1)C(Cl)(Cl)Cl (stereo not drawn)	-10	?	-2%	30µM*	-1%
Cc1cc(C)c(C)c(S(=O)(=O)ON2C(=O)c3ccccc3C2=O)c1C	1	22µM*	0%	6.7µM*	-7%
CC(=O)OCC(=O)[C@@]1(O)[C@H](OC(C)=O)C[C@H]2[C@@H]3CCC4=CC(=O)C=C[C@]4(C)[C@@]3(F)[C@@H](O)C[C@@]21C	.	9%	.	.	.
CO/N=C(/C(=O)N[C@@H]1C(=O)N2C(C(=O)O)=C(CSc3cnns3)CS[C@H]12)c1csc(N)n1	.	35µM*	.	.	.
COc1ccc(Cn2c(=O)sc3ccccc3c2=O)cc1	-13	-4%	5%	-16%	0%
COc1ccc(N2CC(O)=C(c3nc(-c4ccc(Br)cc4)cs3)C2=N)cc1	-3	-4%	3%	-2%	28%
O=C(CCN1CCCC1Cc1ccccc1)c1ccc2c(c1)OCCO2 (stereo not drawn)	.	35µM*	-12%	21µM*	-6%
Cc1ccc(CN(Cc2ccco2)C(=O)COc2ccccc2C)cc1	.	8%	.	.	.
COC(=O)c1ccc(NC(=O)CSc2nc3ccc(OC)cc3[nH]2)cc1	.	-11%	.	.	.
Cc1ccccc1-n1ncc2c1CC(C)(C)CC2NC(=O)c1cn[nH]c1C (stereo not drawn)	-2	?	-4%	30µM*	10%
C[C@H]1CN([C@@H](C)CO)C(=O)c2cc(NS(=O)(=O)c3ccc(Cl)cc3)ccc2O[C@@H]1CN(C)CC1CCCCC1	5	89µM*	-8%	-7%	-4%
O=C(O)c1nc2cc(Cl)c(Cl)cc2[nH]c1=O	.	1%	.	.	.
Fc1ccccc1/C=N/N1CCN(Cc2ccccc2Cl)CC1	3	-8%	0%	-6%	1%
O=C(CCCc1ccccc1)Nc1ccc(Br)cc1F	-47	22µM*	0%	6.7µM*	0%
